Eleven molecules from publication PMC12864922, “TDP-43 directly inhibits mRNA accumulation in neurites through modulation of mRNA stability” can be followed below.

Whole data set: some 9,900 sequences, median “r (bound/input frequency ratio)” near 0.7, cut for the highest 2% near 6.5. For the sample, the highest values were picked, then their nearest neighbours and some sequences at random.

Sequences and labels used below:
B1: ENSMUSG00000034801.23|Sos2 (ssRNA)
RNA: GGGAGUUCUACAGUCCGACGAUCGCUUCGAUAUCCGCAUGCUAGAUUCCACGCAGCUGUCACUUGCUCAGCUCCAGUCACAGCAGCCUUGCUCAUCUUCCAGCUCCUCCUGUCCCACCAAGGCAGAAUUCAAGCCCUCUCUUACCAAAGCUGCCACCAAAGACUUACAAACGGGAGCUUUCCCACCCGCCACUGUAUAGACUGCCUCUGCUGGAAAAUGCAGAAACUCCUCAAUGACCUUGGCCAUAUGUAGUCAUUGACACUGGAAUAGUAUUUGUAAAGGUUUUUAAUUUAUUCAAAAAGACUCUUGCGGUCGCACUAGUGUGGAAUUCUCGGGUGUCAAGG
B2: ENSMUSG00000028439.139|Fam219a (ssRNA)
RNA: GGGAGUUCUACAGUCCGACGAUCGCUUCGAUAUCCGCAUGCUAUCUGCCUCAUCCCCACACCGCCCUGCCACCCCCAGUCUUCUGUCUAUUGGUUCCAGGCUGGAAGCAAGAGAUAAGGCUGGCCUCCUGUGCCCCAUUGCCAUUUCACCCUAGCUCAAAGUCCAGGAGCCAGGCUUCCAGAAAGGCUCUUCAAGAGCAAGCUUAAGGAAAUACAGUGAGCCAAGUGGCUGUAUGAUAUGGUAUGGUAUGGUAUGGUAUGGUAUGGUAUGGUAUGCACAUGUGUGUGCAUGUGUGUGUGCCUGCUCUUGCGGUCGCACUAGUGUGGAAUUCUCGGGUGUCAAGG
B3: ENSMUSG00000028439.145|Fam219a (ssRNA)
RNA: GGGAGUUCUACAGUCCGACGAUCGCUUCGAUAUCCGCAUGCUACUUCUGUCUAUUGGUUCCAGGCUGGAAGCAAGAGAUAAGGCUGGCCUCCUGUGCCCCAUUGCCAUUUCACCCUAGCUCAAAGUCCAGGAGCCAGGCUUCCAGAAAGGCUCUUCAAGAGCAAGCUUAAGGAAAUACAGUGAGCCAAGUGGCUGUAUGAUAUGGUAUGGUAUGGUAUGGUAUGGUAUGGUAUGGUAUGCACAUGUGUGUGCAUGUGUGUGUGCCUGUGUGUGUGCGUGUGCGUGUGUGUAUGUGUGUGCGUGCUCUUGCGGUCGCACUAGUGUGGAAUUCUCGGGUGUCAAGG
B4: ENSMUSG00000028439.146|Fam219a (ssRNA)
RNA: GGGAGUUCUACAGUCCGACGAUCGCUUCGAUAUCCGCAUGCUAUCUAUUGGUUCCAGGCUGGAAGCAAGAGAUAAGGCUGGCCUCCUGUGCCCCAUUGCCAUUUCACCCUAGCUCAAAGUCCAGGAGCCAGGCUUCCAGAAAGGCUCUUCAAGAGCAAGCUUAAGGAAAUACAGUGAGCCAAGUGGCUGUAUGAUAUGGUAUGGUAUGGUAUGGUAUGGUAUGGUAUGGUAUGCACAUGUGUGUGCAUGUGUGUGUGCCUGUGUGUGUGCGUGUGCGUGUGUGUAUGUGUGUGCGUGUGUGUGCUCUUGCGGUCGCACUAGUGUGGAAUUCUCGGGUGUCAAGG
B5: ENSMUSG00000028439.144|Fam219a (ssRNA)
RNA: GGGAGUUCUACAGUCCGACGAUCGCUUCGAUAUCCGCAUGCUACCCAGUCUUCUGUCUAUUGGUUCCAGGCUGGAAGCAAGAGAUAAGGCUGGCCUCCUGUGCCCCAUUGCCAUUUCACCCUAGCUCAAAGUCCAGGAGCCAGGCUUCCAGAAAGGCUCUUCAAGAGCAAGCUUAAGGAAAUACAGUGAGCCAAGUGGCUGUAUGAUAUGGUAUGGUAUGGUAUGGUAUGGUAUGGUAUGGUAUGCACAUGUGUGUGCAUGUGUGUGUGCCUGUGUGUGUGCGUGUGCGUGUGUGUAUGUGUGCUCUUGCGGUCGCACUAGUGUGGAAUUCUCGGGUGUCAAGG
B6: ENSMUSG00000028439.142|Fam219a (ssRNA)
RNA: GGGAGUUCUACAGUCCGACGAUCGCUUCGAUAUCCGCAUGCUACGCCCUGCCACCCCCAGUCUUCUGUCUAUUGGUUCCAGGCUGGAAGCAAGAGAUAAGGCUGGCCUCCUGUGCCCCAUUGCCAUUUCACCCUAGCUCAAAGUCCAGGAGCCAGGCUUCCAGAAAGGCUCUUCAAGAGCAAGCUUAAGGAAAUACAGUGAGCCAAGUGGCUGUAUGAUAUGGUAUGGUAUGGUAUGGUAUGGUAUGGUAUGGUAUGCACAUGUGUGUGCAUGUGUGUGUGCCUGUGUGUGUGCGUGUGCGUGCUCUUGCGGUCGCACUAGUGUGGAAUUCUCGGGUGUCAAGG
B7: ENSMUSG00000028439.143|Fam219a (ssRNA)
RNA: GGGAGUUCUACAGUCCGACGAUCGCUUCGAUAUCCGCAUGCUAGCCACCCCCAGUCUUCUGUCUAUUGGUUCCAGGCUGGAAGCAAGAGAUAAGGCUGGCCUCCUGUGCCCCAUUGCCAUUUCACCCUAGCUCAAAGUCCAGGAGCCAGGCUUCCAGAAAGGCUCUUCAAGAGCAAGCUUAAGGAAAUACAGUGAGCCAAGUGGCUGUAUGAUAUGGUAUGGUAUGGUAUGGUAUGGUAUGGUAUGGUAUGCACAUGUGUGUGCAUGUGUGUGUGCCUGUGUGUGUGCGUGUGCGUGUGUGUACUCUUGCGGUCGCACUAGUGUGGAAUUCUCGGGUGUCAAGG
B8: ENSMUSG00000004113.108|Cacna1b|97:101;113:118;234:238 (ssRNA)
RNA: GGGAGUUCUACAGUCCGACGAUCGCUUCGAUAUCCGCAUGCUAGGACCCAGCAAAUCCAAAUCCUAUGUCAUGGCCUCCAGCAUCCAGGGUGGGUCCUUGGGACUUUUCUUAGGAGGGACUUUCUGAGCCUCGUGGAGACACACGUUUGUCCAAAACACACGCAUGGGAGAUAGGGUACCCCUGAAAGCAAGGAAAGGAGCCCAGCUGUGGCCUGGUAGCACCUGCCGGCACCAGUGAUCUCACGUCUCUUGUGGUCUUGGAGUCAAAUAGCACAUCAUACUAGAGAUGCGCUCAAGGGCCUGCUCUUGCGGUCGCACUAGUGUGGAAUUCUCGGGUGUCAAGG
B9: ENSMUSG00000042529.323|Kcnj12 (ssRNA)
RNA: GGGAGUUCUACAGUCCGACGAUCGCUUCGAUAUCCGCAUGCUAGAUGCUGUAUUUUCAAAUUCUCCUGCCCUCUUUUCCCCUUUUUCCCUGUAUUUAUUUAUUGCUUGUGCUAAAGACCAAACUAGCCGCCCCCUUUAGUGCACCCAAUGGAGGAAGCCACUGAGGGGGGAGCCGUGUGCCUGUGCCAGGCAGGAAAGCUUGGCCCCUGGGAAGUGUGUGAGAAGGAAAACCAGGGUGUGUGUGCACGCAUGUGCAGACGUGCUCACACGAUCGUCUCCCUGUGUGGGAAACUUGGUAUGCAGCUCUUGCGGUCGCACUAGUGUGGAAUUCUCGGGUGUCAAGG
B10: ENSMUSG00000031028.526|Tub (ssRNA)
RNA: GGGAGUUCUACAGUCCGACGAUCGCUUCGAUAUCCGCAUGCUACUUUCUCUUUUAUGGAAAUGGCAGGUCUAUUUGCCUCAAACGUUAUGUAGAAGUAGUUCUAAGUUUAACAAGCAAUAGAGAUGACUGCUUAGCUAGGAUCUGCAGGGAGCUCUGCUCUGCAAGCACAACACCUGUCUCAUAGAUGGACAGCCUGGUUUCCCUUCUCAGCAGUCCUGGCCUCCCCUUCUCUGUAUUCCUUGCCCCAGCUACGAUAUCCUCAUGGGAUUUCAGGAUGCCAGGUGCCAUCAAAGCAUGCUUUUCUCUUGCGGUCGCACUAGUGUGGAAUUCUCGGGUGUCAAGG
B11: ENSMUSG00000061578.913|Ksr2|118:122 (ssRNA)
RNA: GGGAGUUCUACAGUCCGACGAUCGCUUCGAUAUCCGCAUGCUACAGAGACAGAUUUCCCAGAAUCCCUGGGCCACUUCUCAAUUCUACCCAUGACAGACAUGUCCCAUCCAUGAGCCCAGAUAGUCAAAGACUUCAGCACAAGGGUGUUUAGAGUAGGCACACACGAAGUAUCAAUAAGGUUAUUGAGAUGAGGAUUUAGAAAGAUCCAUGUAUAAAAGGUCUAGAAGGAUGAAGAUCUAAAACAAGAAGACUGCAUGUUAACGCUCCUGCCACUGUUGCCCCUUCCUUUACCCUUGGCAGACCUCUUGCGGUCGCACUAGUGUGGAAUUCUCGGGUGUCAAGG

Chain of TDP-43 (Q13148 whole entry): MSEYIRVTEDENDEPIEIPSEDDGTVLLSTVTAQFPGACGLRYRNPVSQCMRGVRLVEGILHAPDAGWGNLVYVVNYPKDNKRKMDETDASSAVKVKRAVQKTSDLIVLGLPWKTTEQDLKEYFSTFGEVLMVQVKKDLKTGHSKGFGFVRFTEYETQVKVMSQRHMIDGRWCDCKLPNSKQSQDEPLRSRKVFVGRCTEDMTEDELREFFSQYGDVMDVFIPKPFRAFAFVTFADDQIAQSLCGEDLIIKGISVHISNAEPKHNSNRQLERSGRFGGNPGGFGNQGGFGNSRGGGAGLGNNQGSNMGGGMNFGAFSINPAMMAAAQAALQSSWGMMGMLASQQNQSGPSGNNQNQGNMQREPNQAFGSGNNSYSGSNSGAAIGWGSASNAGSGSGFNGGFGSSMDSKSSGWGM

The test addresses TDP-43 (Homo sapiens, UniProt Q13148 1-414). Briefly: RNA Bind-n-Seq with designed 260-mer pool; 25 mM Tris-HCl, 150 mM KCl, 3 mM MgCl2, BSA (printed 500 mg/mL), 20 units/mL SUPERase IN; pH not stated; 500 nM RNA pool, 1 h, 4 C; TDP-43 5, 50, 500 nM; high values mean tight binding. The settings on record: protein: recombinant; tags: SBP (GST cleaved off with PreScission; pGEX-GST-SBP). The procedure, abridged: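 Recombinant SBP-tagged TDP-43 at 5, 50 or 500 nM was captured on streptavidin beads, then incubated 1 h at 4 °C with 500 nM of an in vitro-transcribed 260-nt 3′ UTR oligo pool in 25 mM Tris-HCl, 150 mM KCl, 3 mM MgCl2, BSA and SUPERase IN. Bound RNA was washed, eluted with biotin, reverse transcribed, PCR-amplified and sequenced. Binding is R, each oligo's mapped-read-normalized abundance in the bound sample divided by its abundance in input. Duplicates used two independent protein batches.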
For B1, the binding signal is 0.462 R (bound/input frequency ratio).
Regarding B2, the binding signal was 2.12 R (bound/input frequency ratio).
To B3 belongs 8.23 R (bound/input frequency ratio); to B4, 7.87 R (bound/input frequency ratio); to B5, 6.06 R (bound/input frequency ratio).
With B6, the binding signal is 4.5 R (bound/input frequency ratio).
With B7, the binding signal is 5.96 R (bound/input frequency ratio).
To B8 belongs 0.293 R (bound/input frequency ratio); to B9, 2.13 R (bound/input frequency ratio); to B10, 0.219 R (bound/input frequency ratio).
To B11 belongs 0.457 R (bound/input frequency ratio).
